Source: PubChem (National Center for Advancing Translational Sciences (NCATS))
This is one part of a sample in which hits are shown more often than they occur.
HT1080-NT tox = kills 2HG-producing HT-1080-NT fibrosarcoma cells | HT-1080-NT fibrosarcoma viability, CellTiter-Glo ATP luminescence, 48 h | Potency, µM (titrated, usually from 46.1 µM), inactives show at the top dose activity, negative = less viability, usual class: cytotoxic | 1.6% of 360,000 active;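 note: NT is the 2HG producing partner of a matched IDH1 knockdown line; potency is the fitted concentration of half-maximal effect; 0% = DMSO-treated cells and -100% = media-only wells without cells; nearly all actives have a fitted effect of over 55% in size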
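HT-1080-NT; 750 cells/well; 5% FBS RPMI; 48 h compound, 37 degrees C; CellTiter-Glo luminescence; curve fitting and curve-class assignment.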
HT1080 IDH1KD tx = HT-1080 IDH1 knockdown cell toxicity (counter line); HT-1080 IDH1 knockdown viability, ATP luminescence, 48 h; Potency, µM (highest dose often 46.1 µM), without a hit: at the top dose activity, negative = toxicity, actives largely listed as cytotoxic; 2% of 360,000 active; AID 686971;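 note: potency is the fitted concentration of half-maximal effect; 0% = DMSO wells and -100% = cell-free medium wells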
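After a 2 h attachment period, IDH1KD HT-1080 cells took pin-transferred compound for 48 h at 37 °C; ATP-based luminescence after 10 min room-temperature reagent incubation reported viability.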
DT40 TDP1 no CPT = qHTS for Inhibitors of human tyrosyl-DNA phosphodiesterase 1 (TDP1): qHTS in cells in absence of CPT; DT40 Tdp1-/- hTDP1 cells, no CPT, ATP luminescence, 48 h; Potency, µM (titrated, usually from 46.2 µM), without a hit: at the top dose activity change, negative = growth inhibition, actives largely listed as inhibitors; 15% of 420,000 active; AID 686978, 2013; note: potency is the fitted concentration of half-maximal effect; nearly all actives have a fitted effect of over 55% in size
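Stably hTDP1-transfected Tdp1-null chicken DT40 cells were treated with library compounds minus camptothecin and grown for at least 48 hr at 37 °C, after which cellular ATP was quantified by luminescence.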
DT40 TDP1 CPT = DT40-hTDP1 cell growth loss with CPT; chicken DT40 Tdp1-/-;hTDP1 cells + 20 nM CPT, ATP luminescence, 48 h; Potency, µM (series often up to 46.2 µM), for inactives: top-dose activity change, negative = growth inhibition, most hits filed as inhibitors; 12% of 420,000 active; note: potency is the fitted concentration of half-maximal effect; nearly all actives have a fitted effect of over 55% in size
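Chicken DT40 Tdp1-/- cells stably complemented with human TDP1 were seeded at 400 cells/well in medium containing 20 nM camptothecin, exposed to pin-transferred compounds, and grown at 37 °C for at least 48 hr. Viability was read as ATP luminescence.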
12-LOX inh = blocks human arachidonate 12S-lipoxygenase. Potency, µM (highest dose often 108 µM), without a hit: at the top dose activity change, negative = inhibition, actives largely listed as inhibitors. purified 12hLO, xylenol orange hydroperoxide absorbance. 1.1% of 580,000 active; note: potency is the fitted concentration of half-maximal effect
Target sequence (P18054 whole entry, looked up): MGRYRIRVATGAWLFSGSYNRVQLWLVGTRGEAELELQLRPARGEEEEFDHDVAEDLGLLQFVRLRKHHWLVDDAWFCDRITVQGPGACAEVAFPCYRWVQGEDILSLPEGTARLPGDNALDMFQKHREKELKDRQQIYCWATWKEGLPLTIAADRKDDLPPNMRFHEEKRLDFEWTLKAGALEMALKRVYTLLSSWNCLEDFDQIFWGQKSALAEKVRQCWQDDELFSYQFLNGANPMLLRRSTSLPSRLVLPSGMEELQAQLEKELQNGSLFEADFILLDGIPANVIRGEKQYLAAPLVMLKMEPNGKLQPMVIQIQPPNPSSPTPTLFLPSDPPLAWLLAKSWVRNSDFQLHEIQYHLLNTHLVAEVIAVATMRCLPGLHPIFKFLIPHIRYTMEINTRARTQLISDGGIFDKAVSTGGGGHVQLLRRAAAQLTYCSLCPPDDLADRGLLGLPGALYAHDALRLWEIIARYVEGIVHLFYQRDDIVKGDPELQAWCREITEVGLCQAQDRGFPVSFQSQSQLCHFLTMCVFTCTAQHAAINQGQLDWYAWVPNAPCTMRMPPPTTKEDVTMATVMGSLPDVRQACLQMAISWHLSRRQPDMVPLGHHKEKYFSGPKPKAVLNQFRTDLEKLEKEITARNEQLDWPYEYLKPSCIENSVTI
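Purified human 12hLO at 150 nM in 25 mM Hepes, 0.01% Triton X-100, pH 7.0, preincubated 15 min at room temperature with compound. Reaction started with 40 uM arachidonic acid, 30 min at room temperature. Hydroperoxide measured by Fe-xylenol orange, 573/405 nm absorbance ratio.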
IL1B secr inh = inhibitors of inflammasome signaling (IL-1 beta secretion); THP-1 LPS/ATP IL-1B secretion, AlphaLISA, 16 h; hits give low values; activity change, % at 57.5 µM; 4.7% of 360,000 active; in the data active = activity change below about -50%; inconclusive = mostly about -30% to -49%
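THP-1 cells pretreated 1 hr with compounds (up to 57.5 uM final), then stimulated with LPS (250 ng/mL final) plus ATP (1.25 mM final); secreted IL-1B measured by AlphaLISA after 16 hr, decreased signal indicating inhibition.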
The depositor's hits bear a star; ? = inconclusive; / = no result given; [ ] = another dose, or the depositor's remark. Unless noted, calls come from the whole dose curve; as a rule, active = well fitted curve in the direction sought with a large enough effect; inconclusive = small, poorly fitted or top-dose-only effect, or another doubt; inactive = no such curve, though single readings can be large; an effect the other way counts as inactive or inconclusive. Unless noted, % is set by controls: 0 for no effect and ±100 for the full control effect.

SMILES	HT1080-NT tox	HT1080 IDH1KD tx	DT40 TDP1 no CPT	DT40 TDP1 CPT	12-LOX inh	IL1B secr inh
Cc1ccn(CC(=O)NC2CCCN(Cc3ccc(CC(C)C)cc3)C2)n1 (stereo unspecified)	-28%	-11%	?	?	-21%	0
COc1ccc(C)cc1NC(=O)c1cc(S(=O)(=O)N2CCc3ccccc32)cn1C	/	/	/	/	75%	/
Cc1c(C(=O)Nc2cnccn2)oc2ccccc12	-29%	?	?	12µM*	18%	32
COCCCNC(=O)c1oc2c(c1C)-c1nn(Cc3cccc(Cl)c3)cc1CC2	/	/	18µM*	21µM*	-22%	/
CC(C)c1ccc(/C=N/NC(=O)c2ccc(-n3cnnn3)cc2)cc1	?	?	12µM*	?	-1%	-19
CC(=O)N1CCN(c2ccc(NC(=O)c3ccccc3Cl)cc2)CC1	21%	11%	?	-7%	?	12
COc1ccccc1CN=C1NS(=O)(=O)C(c2ccc(C)c(C)c2)=C1C	/	/	/	/	7%	/
COc1ccc(NC(=O)NCCCN2CCN(c3cc(C)ccc3C)CC2)cc1	?	?	8.2µM*	8.2µM*	16%	-28
c1ccc(CCc2nc3ccccc3[nH]2)cc1	13%	-1%	?	-23%	0%	-22
COc1ccc(CNC(=O)Cc2c(C)c3c(O)cc(C)cc3oc2=O)cc1OC	/	/	/	/	-19%	/
COc1ccc(-c2cc(C(=O)Nc3sc4c(c3C#N)CCCC4)c3ccccc3n2)cc1	-1%	-1%	?	-22%	-24%	-7
COc1ccc(N2CCN(C(=O)c3ccc4c(=O)n(Cc5ccc6c(c5)OCO6)c(=O)[nH]c4c3)CC2)cc1	6%	11%	6%	-6%	-1%	24
CC(C)CC1C(=O)N(Cc2cn(CCC3OCCCO3)nn2)CCS(=O)(=O)N1Cc1ccc(-c2ccc(F)cc2)cc1 (stereo unspecified)	-12%	-5%	?	?	1%	2
O=C(CN1CCN(CC(=O)Nc2ccccc2Cc2ccccc2)CC1)Nc1ccccc1Cl	11%	17%	12µM*	10µM*	-5%	16
CCOC(=O)CSc1nc2c([nH]c3ccccc32)c(=O)n1-c1ccc(OC)cc1	/	/	?	-20%	-15%	/
COc1ccc(C(C)=O)c(OCc2cc(OC)c(Br)cc2OC)c1	/	/	/	/	-17%	/
CCn1nnc(NC(=O)c2ccc([N+](=O)[O-])o2)n1	?	?	?	?	-1%	-78*
COc1ccc(C(=O)N2CCC3(CC2)N=C(c2ccc(Br)cc2)NO3)cc1OC	/	/	/	/	4%	/
COc1cc2c(NC3CCN(C)CC3)nc(N3CCCN(C)CC3)nc2cc1OCCCCN(C)C	/	/	?	-25%	/	/
CCC[C@@H]1C[C@@]1(CCC)[C@@H](NP(=O)(c1ccccc1)c1ccccc1)c1ccc(C(=O)OC)cc1	-3%	-5%	16µM*	?	-29%	-3
CCC1(c2ccccc2)NC(=O)N(CC(=O)Nc2cc(S(=O)(=O)N3CCCCC3)ccc2N(C)C)C1=O (stereo unspecified)	-23%	-21%	21µM*	?	-21%	-30
CC[C@@H]1C/C=C\Cc2ccccc2[C@H](C(=O)C[C@@H](O)CC(C)=O)OC1=O	-2%	5%	?	13µM*	-8%	61
CN(C)CCCNC(=S)NCC(c1ccc(Cl)cc1Cl)c1c[nH]c2ccccc12 (stereo unspecified)	21µM*	16µM*	?	?	?	-104*
O=c1cc(-c2ccc(O)cc2)oc2cccc(O)c12	/	/	30µM*	30µM*	/	/
Cc1cccc2[nH]c3c(N4CCN(C(=O)c5ccco5)CC4)ncnc3c12	0%	-1%	18µM*	?	/	?
SMILES	HT1080-NT tox	HT1080 IDH1KD tx	DT40 TDP1 no CPT	DT40 TDP1 CPT	12-LOX inh	IL1B secr inh
O=C(c1cc(-c2ccc(Cl)cc2)on1)N(Cc1ccc(F)cc1)Cc1ccco1	/	/	21µM*	?	-23%	/
NC(Cc1ccc(Cl)cc1)c1csc(Nc2ccc(-c3ccccc3)nn2)n1 (stereo unspecified)	?	-24%	-90%	6.5µM*	1%	-50*
Fc1cccc(F)c1CSc1nc2ccccc2[nH]1	14%	-1%	-11%	-4%	0%	4
CCOC(=O)C(Cc1ccc(O)cc1)NC(=O)CNC(=O)C1CCCN1C(=O)OC(C)(C)C (stereo unspecified)	-3%	-3%	?	-22%	-6%	-3
CC(=O)N1CCC(N(CCCN2CCC(C)CC2)C(=O)Nc2ccccc2C(F)(F)F)CC1	/	/	/	/	0%	/
Cc1ccc(OCCC(=O)N(CCC(C)C)c2c(N)n(Cc3ccccc3)c(=O)[nH]c2=O)cc1	-9%	-9%	21µM*	-9%	/	-1
O=C(NCCCN1CCN(c2ccccc2)CC1)c1cc2c(s1)-c1ccccc1OC2	/	/	23µM*	?	-20%	/
Cc1noc(C)c1C(=O)Nc1nc(-c2ccc(F)cc2)cs1	10%	9%	-16%	-13%	0%	-9
Cc1ccc(-c2ccc(=O)n(CC(=O)N3CCN(c4cccc(C)c4)C(C)C3)n2)cc1 (stereo unspecified)	-29%	-20%	-22%	?	8%[57.4 µM]	-61*
CCOC(=O)C1CCN(C(=O)CCc2nnc3ccc(N4CCC(C)CC4)nn23)CC1	-2%	6%	?	18µM*	12%	0
COc1ccc2nc(NC(=O)c3ccoc3C)sc2c1	10µM*	11µM*	?	?	-1%	-9
COC1=CC(=O)C(O)=C(CCCCCCC/C=C/CCCCCCCC2=C(O)C(=O)C=C(OC)C2=O)C1=O	2%	6%	-25%	-4%	/	83
